Experimental data from the supplement of paper PMC10849652.
The full data set covers some 7,900 targets. This sample favours those with a hit. About 0.6% of all pairs of compound and target were hits. Values without a mark were called inactive.

Legend:
Assay in all cases: log2 fold change, soluble protein after heating vs DMSO (PISA); higher = thermal stabilisation; K562 cells, 10 uM, 30 min; active = over 0.2 and 3.5 SD of the protein, either way, in both replicates (recomputed)
[1] = compound: C#Cc1cccc(Nc2ncnc3cc(OCCOC)c(OCCOC)cc23)c1 [erlotinib]
Procedure, shortened: (§1)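 Soluble protein was defined as the supernatant after 21,000xg for 90 min. It came from K562 cells at 2×10^6 cells/mL given 10 μM compound for 30 min, heated in aliquots for 3 min across 48°C-58°C, pooled, and extracted in PBS with 0.5% NP-40 at 4°C, and was quantified by TMTpro 16plex LC-MS/MS with equalised channel sums. Thermal stability against control samples, from duplicates, is reported as log2 fold change.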

[2] = compound: C/C(=N\NC(=O)C1=CC(=CC=C1)S(=O)(=O)N2CCOCC2)/C3=C(C=CC(=C3)Cl)O
Procedure, shortened: as §1

[3] = compound: C1=CC(=C(C=C1Cl)C2=NC3=NC=CN=C3C(=N2)NC4=CC=NC=C4)F
Procedure, shortened: as §1

[4] = compound: C1=CC(=CC=C1C2=NC3=C(N2)C=C(C=C3)C(=O)N)OC4=CC=C(C=C4)Cl
Procedure, shortened: as §1

[5] = compound: C1=CC2=C(C=CC(=C2)/C=C\3/C(=O)NC(=NCC4=CC=CS4)S3)N=C1
Procedure, shortened: as §1

[6] = compound: C1=CC2=NC=CN=C2C=C1/C=C/3\C(=O)NC(=O)S3
Procedure, shortened: as §1

[7] = compound: C1=CC=C(C=C1)C2=NC(=C(N2)C3=CC=NC=C3)C4=CC(=C(C=C4)Cl)O
Procedure, shortened: as §1

[8] = compound: C1=CC=C2C(=C1)C3=NNC4=CC=CC(=C43)C2=O
Procedure, shortened: as §1

[9] = compound: C1CCN(C1)C(=O)NC2=CC=CC(=C2)NC3=NC=C(C(=N3)NCCC4=CN=CN4)Br
Procedure, shortened: as §1

[10] = compound: C1CN(CCC1(CC2=CC=C(C=C2)Cl)N)C3=NC=NC4=C3C=CN4
Procedure, shortened: as §1

[11] = compound: C1COCCN1CCN2C3=CC=CC=C3N=C2NC(=O)C4=CC(=CC=C4)[N+](=O)[O-] [IRAK-1-4 Inhibitor I]
Procedure, shortened: as §1

[12] = compound: C=CC(=O)N1CCC[C@@H](n2nc(-c3ccc(Oc4ccccc4)cc3)c3c(N)ncnc32)C1 [ibrutinib]
Procedure, shortened: as §1

[13] = compound: CC(=O)c1cnc2ccc(-c3cc(Cl)c(O)c(Cl)c3)nc2c1N[C@H]1CC[C@H](CN(C)C)CC1
Procedure, shortened: as §1

[14] = compound: CC(C)(C)Cn1c(N)nc2ccc(-c3[nH]c(C(C)(C)C)nc3-c3ccc(F)cc3)nc21 [ralimetinib]
Procedure, shortened: as §1

[15] = compound: CC(C)(O)CC(=O)NCCn1ccc2ncnc(Nc3ccc(Oc4cccc(C(F)(F)F)c4)c(Cl)c3)c21
Procedure, shortened: as §1

[16] = compound: CC(C)C1=C2N=C(C=C(N2N=C1)NCC3=CC=CC=C3)NCCCCCCN
Procedure, shortened: as §1

[17] = compound: CC(C)C[C@@H](C=O)NC(=O)[C@H](CC(C)C)NC(=O)[C@H](CC(C)C)NC(=O)OCc1ccccc1
Procedure, shortened: as §1

[18] = compound: CC(C)N(C[C@H]1O[C@@H](n2cnc3c(N)ncnc32)[C@H](O)[C@@H]1O)[C@H]1C[C@@H](CCc2nc3cc(C(C)(C)C)ccc3[nH]2)C1 [pinometostat]
Procedure, shortened: as §1

[19] = compound: CC1=C(C(CC(=O)N1)C2=CC=C(C=C2)C(F)(F)F)C(=O)NC3=C(C=C4C(=C3)C=NN4)F
Procedure, shortened: as §1

[20] = compound: CC1=C(C2=C(C=C1)C(=O)C3=CC=CC=C3N2CCCN)C
Procedure, shortened: as §1

Sequence of UniProt O14733 (O14733 whole entry, looked up): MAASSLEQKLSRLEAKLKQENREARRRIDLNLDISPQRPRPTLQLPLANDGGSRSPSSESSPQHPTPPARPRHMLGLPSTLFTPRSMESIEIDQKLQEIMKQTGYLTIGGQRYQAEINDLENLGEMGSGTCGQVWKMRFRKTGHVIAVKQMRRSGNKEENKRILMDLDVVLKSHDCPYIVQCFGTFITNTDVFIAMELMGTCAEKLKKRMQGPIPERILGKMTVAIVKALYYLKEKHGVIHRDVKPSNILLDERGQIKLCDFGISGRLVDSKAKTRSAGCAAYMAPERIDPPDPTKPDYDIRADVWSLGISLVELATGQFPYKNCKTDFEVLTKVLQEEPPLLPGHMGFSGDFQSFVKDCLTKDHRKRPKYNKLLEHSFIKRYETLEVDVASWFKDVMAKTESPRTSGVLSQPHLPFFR
Sequence of UniProt Q8IW41 (Q8IW41 whole entry, looked up): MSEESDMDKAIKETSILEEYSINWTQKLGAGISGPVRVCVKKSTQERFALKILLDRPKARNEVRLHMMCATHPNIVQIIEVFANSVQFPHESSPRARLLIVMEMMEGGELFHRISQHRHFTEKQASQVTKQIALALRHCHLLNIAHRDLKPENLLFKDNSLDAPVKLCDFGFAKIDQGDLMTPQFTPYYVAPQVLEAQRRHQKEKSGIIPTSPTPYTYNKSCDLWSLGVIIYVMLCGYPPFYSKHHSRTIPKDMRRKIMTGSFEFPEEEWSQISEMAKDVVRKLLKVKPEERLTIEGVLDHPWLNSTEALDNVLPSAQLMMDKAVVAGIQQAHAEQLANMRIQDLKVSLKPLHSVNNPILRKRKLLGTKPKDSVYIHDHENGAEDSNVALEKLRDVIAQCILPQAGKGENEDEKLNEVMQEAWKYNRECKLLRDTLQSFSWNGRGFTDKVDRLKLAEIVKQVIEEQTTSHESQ
Sequence of UniProt Q8NE86 (Q8NE86 whole entry, looked up): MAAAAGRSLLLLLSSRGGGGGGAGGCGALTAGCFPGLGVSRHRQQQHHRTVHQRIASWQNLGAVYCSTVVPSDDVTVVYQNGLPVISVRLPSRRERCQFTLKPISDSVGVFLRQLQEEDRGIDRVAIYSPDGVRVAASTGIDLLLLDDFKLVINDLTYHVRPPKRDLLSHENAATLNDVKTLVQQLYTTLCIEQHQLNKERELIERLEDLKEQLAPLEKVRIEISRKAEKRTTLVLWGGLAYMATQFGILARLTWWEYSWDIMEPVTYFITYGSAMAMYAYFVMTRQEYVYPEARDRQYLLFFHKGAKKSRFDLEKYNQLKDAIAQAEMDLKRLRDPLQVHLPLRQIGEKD
Sequence of UniProt O14880 (O14880 whole entry, looked up): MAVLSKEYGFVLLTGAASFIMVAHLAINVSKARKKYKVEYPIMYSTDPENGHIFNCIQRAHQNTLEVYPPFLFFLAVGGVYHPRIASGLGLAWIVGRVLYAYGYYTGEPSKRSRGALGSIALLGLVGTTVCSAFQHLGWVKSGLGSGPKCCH
Sequence of UniProt P27816 (P27816 whole entry, looked up): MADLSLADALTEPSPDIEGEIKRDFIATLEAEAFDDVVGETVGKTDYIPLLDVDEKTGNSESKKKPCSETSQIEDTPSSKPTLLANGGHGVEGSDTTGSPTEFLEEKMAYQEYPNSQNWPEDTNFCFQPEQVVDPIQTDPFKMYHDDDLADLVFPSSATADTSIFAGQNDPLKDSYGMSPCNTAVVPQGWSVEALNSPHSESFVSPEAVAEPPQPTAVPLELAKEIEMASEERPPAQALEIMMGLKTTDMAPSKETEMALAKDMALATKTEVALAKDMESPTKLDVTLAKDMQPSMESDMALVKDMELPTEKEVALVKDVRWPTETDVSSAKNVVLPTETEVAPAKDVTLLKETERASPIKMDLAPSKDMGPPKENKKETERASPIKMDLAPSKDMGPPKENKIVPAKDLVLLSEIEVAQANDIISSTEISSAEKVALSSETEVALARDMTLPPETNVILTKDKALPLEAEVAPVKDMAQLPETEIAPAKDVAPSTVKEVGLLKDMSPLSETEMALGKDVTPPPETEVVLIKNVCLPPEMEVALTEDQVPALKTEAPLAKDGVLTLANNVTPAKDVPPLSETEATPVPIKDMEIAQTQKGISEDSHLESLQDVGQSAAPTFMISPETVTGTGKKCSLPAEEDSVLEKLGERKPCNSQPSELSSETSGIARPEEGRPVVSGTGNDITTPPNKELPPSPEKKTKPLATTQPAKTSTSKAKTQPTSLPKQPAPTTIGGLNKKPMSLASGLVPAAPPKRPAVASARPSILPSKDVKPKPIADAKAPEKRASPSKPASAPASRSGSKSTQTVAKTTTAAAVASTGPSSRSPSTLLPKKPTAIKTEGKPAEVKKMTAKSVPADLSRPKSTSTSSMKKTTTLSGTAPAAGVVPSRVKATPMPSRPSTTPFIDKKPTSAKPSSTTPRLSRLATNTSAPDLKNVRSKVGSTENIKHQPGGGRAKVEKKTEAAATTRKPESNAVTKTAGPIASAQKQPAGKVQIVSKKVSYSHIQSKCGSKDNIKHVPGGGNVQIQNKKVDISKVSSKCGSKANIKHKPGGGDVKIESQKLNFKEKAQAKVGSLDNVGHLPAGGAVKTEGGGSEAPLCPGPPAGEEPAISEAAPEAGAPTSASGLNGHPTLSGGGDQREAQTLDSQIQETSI
Sequence of UniProt O95140 (O95140 whole entry, looked up): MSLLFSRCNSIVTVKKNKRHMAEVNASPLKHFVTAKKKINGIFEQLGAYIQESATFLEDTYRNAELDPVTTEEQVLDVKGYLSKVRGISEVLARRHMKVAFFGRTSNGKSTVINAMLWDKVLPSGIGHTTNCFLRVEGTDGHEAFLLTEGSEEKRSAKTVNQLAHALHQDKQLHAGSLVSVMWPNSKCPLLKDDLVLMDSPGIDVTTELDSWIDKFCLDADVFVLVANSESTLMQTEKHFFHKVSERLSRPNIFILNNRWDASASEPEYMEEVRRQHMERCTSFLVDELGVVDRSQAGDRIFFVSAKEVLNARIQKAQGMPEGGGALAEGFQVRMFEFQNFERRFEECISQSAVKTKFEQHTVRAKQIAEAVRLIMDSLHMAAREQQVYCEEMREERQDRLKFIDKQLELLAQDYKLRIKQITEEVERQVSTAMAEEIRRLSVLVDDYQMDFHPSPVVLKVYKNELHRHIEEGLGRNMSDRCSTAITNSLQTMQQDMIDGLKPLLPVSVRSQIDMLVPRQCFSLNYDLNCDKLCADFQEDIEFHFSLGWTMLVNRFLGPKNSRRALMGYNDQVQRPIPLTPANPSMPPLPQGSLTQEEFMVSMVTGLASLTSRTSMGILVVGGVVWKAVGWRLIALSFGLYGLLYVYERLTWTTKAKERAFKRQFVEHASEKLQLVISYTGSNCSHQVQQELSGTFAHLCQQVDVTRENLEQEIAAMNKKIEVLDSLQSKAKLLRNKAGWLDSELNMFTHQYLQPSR
Sequence of UniProt Q9Y287 (Q9Y287 whole entry, looked up): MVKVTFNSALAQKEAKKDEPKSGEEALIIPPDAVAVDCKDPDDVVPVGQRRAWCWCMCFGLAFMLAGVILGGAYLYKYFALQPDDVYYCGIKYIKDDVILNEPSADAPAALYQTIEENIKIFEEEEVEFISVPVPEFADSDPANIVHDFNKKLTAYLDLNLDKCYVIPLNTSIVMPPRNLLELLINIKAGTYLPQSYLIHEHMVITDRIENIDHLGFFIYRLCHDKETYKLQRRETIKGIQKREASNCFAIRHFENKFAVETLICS
Sequence of UniProt Q5XKP0 (Q5XKP0 whole entry, looked up): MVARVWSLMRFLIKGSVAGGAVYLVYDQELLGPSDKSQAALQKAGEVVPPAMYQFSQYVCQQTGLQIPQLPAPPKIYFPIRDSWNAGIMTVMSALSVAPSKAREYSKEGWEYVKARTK
Sequence of UniProt O95372 (O95372 whole entry, looked up): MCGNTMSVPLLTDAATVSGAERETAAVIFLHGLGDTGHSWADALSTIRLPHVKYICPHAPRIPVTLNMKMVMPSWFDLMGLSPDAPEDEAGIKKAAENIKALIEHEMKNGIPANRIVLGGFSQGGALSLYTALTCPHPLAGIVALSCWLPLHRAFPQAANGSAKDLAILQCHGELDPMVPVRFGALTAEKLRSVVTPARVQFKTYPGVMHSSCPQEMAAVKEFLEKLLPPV
Sequence of UniProt Q8N108 (Q8N108 whole entry, looked up): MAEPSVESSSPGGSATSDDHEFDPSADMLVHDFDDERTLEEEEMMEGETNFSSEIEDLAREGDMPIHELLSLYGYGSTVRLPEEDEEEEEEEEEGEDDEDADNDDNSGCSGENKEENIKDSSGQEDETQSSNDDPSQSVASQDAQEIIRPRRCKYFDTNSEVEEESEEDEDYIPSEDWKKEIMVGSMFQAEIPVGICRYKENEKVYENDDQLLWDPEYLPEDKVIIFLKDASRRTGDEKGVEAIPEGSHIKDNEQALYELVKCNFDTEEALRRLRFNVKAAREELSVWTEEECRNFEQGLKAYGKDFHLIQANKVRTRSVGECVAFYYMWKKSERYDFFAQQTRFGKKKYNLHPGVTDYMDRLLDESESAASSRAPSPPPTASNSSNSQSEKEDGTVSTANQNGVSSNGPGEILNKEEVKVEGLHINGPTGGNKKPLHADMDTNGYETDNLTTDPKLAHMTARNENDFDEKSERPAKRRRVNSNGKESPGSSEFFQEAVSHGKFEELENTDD
Sequence of UniProt P33947 (P33947 whole entry, looked up): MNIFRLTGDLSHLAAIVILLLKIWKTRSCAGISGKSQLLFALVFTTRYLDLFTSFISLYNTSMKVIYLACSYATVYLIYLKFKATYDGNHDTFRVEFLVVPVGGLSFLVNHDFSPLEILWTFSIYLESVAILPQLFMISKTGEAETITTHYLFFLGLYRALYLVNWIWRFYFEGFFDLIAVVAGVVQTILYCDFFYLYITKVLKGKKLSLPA

Target	log2 fold change [1]	log2 fold change [2]	log2 fold change [3]	log2 fold change [4]	log2 fold change [5]	log2 fold change [6]	log2 fold change [7]	log2 fold change [8]	log2 fold change [9]	log2 fold change [10]	log2 fold change [11]	log2 fold change [12]	log2 fold change [13]	log2 fold change [14]	log2 fold change [15]	log2 fold change [16]	log2 fold change [17]	log2 fold change [18]	log2 fold change [19]	log2 fold change [20]
MFN2 (UniProt O95140)	0.027	0.049	0.007	-0.001	0.026	0.008	0.041	-0.003	-0.016	-0.019	-0.033	0.03	-0.055	-0.014	0.009	-0.479 (active)	0.032	-0.017	-0.022	0.049
KNTC1 (UniProt P50748)	0.102	0.068	0.029	-0.039	0.019	0.034	-0.065	-0.012	0.001	-0.004	-0.084	-0.028	0.058	-0.007	0.012	-0.157	0.039	0.095	-0.02	-0.008
MGST3 (UniProt O14880)	-0.025	-0.03	0.013	0.003	0.006	0.041	-0.022	-0.023	0.019	0.016	0.115	0.042	0.036	0.062	0.041	0.073	0.006	-0.025	0.011	-0.014
MICOS13 (UniProt Q5XKP0)	0.008	0.018	0.053	-0.007	0.001	0.039	0.051	0.052	0.007	0.023	0.087	-0.012	-0.022	-0.077	-0.193	-0.146	0.006	-0.023	-0.009	-0.008
MAP3K20 (UniProt Q9NYL2)	0.014	-0.013	-0.009	0.043	-0.009	0.038	-0.011	-0.106	-0.046	-0.036	-0.043	-0.167	-0.654 (active)	0.019	-0.032	0.034	0.052	0.099	0.073	0.027
MAP2K7 isoform 4 (UniProt O14733)	0.021	-0.005	0.061	0.017	0.01	0.017	-0.009	-0.032	-0.012	0.023	0.013	-0.301 (active)	0.175	-0.043	-0.013	-0.025	0.051	0.022	0.033	0.032
LYPLA2 (UniProt O95372)	-0.008	0.021	0.345 (active)	-0.01	0.081	0.097	0.14	-0.016	-0.084	-0.122	0.062	0.003	-0.134	-0.036	-0.106	-0.04	-0.056	-0.067	-0.021	0.197
MAP4 (UniProt P27816)	0.003	-0.041	0.006	-0.009	-0.039	0.011	-0.007	-0.02	-0.025	0.015	0.003	0	0.012	0.025	0.012	0.076	0.019	0.001	0.006	0.08
MICU1 isoform 3 (UniProt Q9BPX6)	-0.02	-0.026	-0.022	0.002	-0.009	0.007	-0.054	0.008	0.013	-0.015	0	-0.009	-0.025	0.007	-0.016	-0.285 (active)	0.08	0.076	0.067	0.09
MAPKAPK5 (UniProt Q8IW41)	0.249 (active)	-0.249	0.024	-0.087	0.019	0.052	0.043	0.025	-0.033	0.012	0.029	-0.003	0.052	0.029	-0.139	0.218	0.055	-0.042	-0.161	0.002
IPO9 (UniProt Q96P70)	-0.021	0.073	0.01	-0.061	0.023	0.096	-0.035	-0.024	-0.02	0.052	0.024	-0.082	0.113	0.01	-0.079	-0.039	-0.068	0.012	-0.025	0.447 (active)
MCU (UniProt Q8NE86)	0.007	0.042	0.083	0.008	0.027	0.013	0.001	0.014	0.004	0.013	0.06	-0.026	-0.036	-0.042	-0.108	-0.122	-0.026	0.03	0.025	0.017
ITM2B (UniProt Q9Y287)	0.099	-0.012	-0.122	0.041	0	0.042	0.068	-0.12	-0.066	0.027	-0.008	0.071	-0.043	-0.005	-0.042	-0.119	0.197	0.03	0.117	-0.198
KDELR2 (UniProt P33947)	-0.06	-0.052	0.048	-0.02	0.042	0.024	0.201	0.048	-0.102	0.019	-0.007	0.03	-0.14	0.127	-0.035	-0.047	-0.568 (active)	-0.008	0.024	0.103
MIER1 isoform 12 (UniProt Q8N108)	0.399 (active)	0.009	0.016	-0.031	0.024	0.014	0.001	0.02	-0.06	0.028	0.055	-0.012	-0.035	0.033	-0.021	-0.062	0.03	-0.013	0.027	-0.122
MED12 isoform 2 (UniProt Q93074)	0.022	0.04	-0.031	0.188	0.101	0.121	0.012	-0.361	0.193	-0.11	-0.057	-0.098	-0.747 (active)	-0.05	-0.024	-0.291	-0.005	0.251	-0.053	-0.04
